Data on 30 compounds can be found in PubChem BioAssay AID743361 (Molecular Libraries Program, Specialized Chemistry Center, …, 2014).

The structures appear in SMILES notation. Unmarked numbers belong to inactive results. Active and inactive are the calls of the source. How the calls were made is not given here. Some results are limits rather than exact numbers.

This experiment is described as follows: Rhodamine 123 quenching counterscreen activity, dose response, counter-screen for mtPTP inhibitor project, biochemical, dry powder samples, uHTS hits, fluorescence (AID 743361). The following applies: Rhodamine 123 fluorescence quenching counterscreen, cell-free. Background: Counterscreens check selectivity or assay interference.
In the case of `O=S(=O)(Nc1ccc(CCN2CCCCC2)cc1)c1ccc(F)c(Cl)c1`, the IC50 (commonly the concentration needed to halve the response being measured) was above 100 µM.

For the compound `O=C(Nc1cc(Cl)ccc1F)c1cc(-c2cccc(O)c2)on1`, the IC50 is above 100 µM.

With `COc1ccccc1C(=O)Nc1ccc(CN2CCCCC2)cc1`, the IC50 is above 100 µM. Next, `CN1CCN(c2ccc(NS(=O)(=O)c3cccc(Cl)c3)cc2)CC1`: above 100 µM; `Cc1ccc(-c2cc(C(=O)Nc3cccc(Cl)c3)no2)cc1`: above 100 µM; `O=C(Nc1ccc(CN2CCCCC2)cc1)c1cccc(OCc2ccccc2)c1`: 55.4 µM (active).

For `O=C(Nc1cccc(Cl)c1)c1cc(-c2ccc(Cl)cc2)on1`, the IC50 is above 100 µM. The same measure for `CN1CCN(CCc2ccc(NS(=O)(=O)c3cccc(Cl)c3)cc2)CC1`: above 100 µM. For the compound `COc1ccc(Cl)cc1C(=O)Nc1ccc(CCN2CCNCC2)cc1`, the IC50 was above 100 µM. For the compound `CCCc1cc(C(=O)Nc2c(F)cc(F)cc2Br)no1`, the IC50 is above 100 µM. The same measure for `O=C(Nc1cccc(Cl)c1)c1cc(-c2cccc(O)c2)on1`: above 100 µM; for `CCN(CC)c1ccc(NC(=O)c2ccc(OC)c(Cl)c2)cc1`: above 100 µM; for `O=C(Nc1ccc(OCc2ccccc2)c(Cl)c1)c1cc(-c2cccc(O)c2)on1`: above 100 µM.

Regarding `CN1CCN(CCc2ccc(NS(=O)(=O)c3ccc(F)c(Cl)c3)cc2)CC1`, the IC50 was above 100 µM.

As to `COc1ccc(Cl)cc1C(=O)Nc1ccc(CCN2CCOCC2)cc1`, the IC50 was above 100 µM. Take `COc1ccc(NC(=O)c2cc(Cl)cc(Cl)c2OC)cc1`: the IC50 was above 100 µM. For the compound `O=C(Nc1ccc(N2CCCCC2)cc1)c1cccc(OCc2ccccc2)c1`, the IC50 is above 100 µM. For `O=C(Nc1ccc(CN2CCCCC2)cc1)c1cc(Cl)ccc1O`, the IC50 was above 100 µM. Take `COc1c(Cl)cccc1NC(=O)c1cc(-c2cccc(O)c2)on1`: the IC50 is above 100 µM. As for `CC1(C)CCN(CCCC(=O)c2ccc(Br)cc2)CC1`, the IC50 is above 100 µM. For `COc1ccc(Cl)cc1C(=O)Nc1ccc(CN2CCOCC2)cc1`, the IC50 was above 100 µM. The same measure for `O=C(Nc1cc(Cl)cc(Cl)c1)c1cc(-c2cccc(O)c2)on1`: above 100 µM. Turning to `COc1cccc(-c2cc(C(=O)Nc3cc(Cl)ccc3C)no2)c1`, the IC50 was above 100 µM. In the case of `COc1ccc(Cl)c(C(=O)Nc2ccc(CCN3CCCCC3)cc2)c1`, the IC50 is above 100 µM. The same measure for `CCCc1cc(C(=O)Nc2ccc(Br)cc2)no1`: above 100 µM; for `O=C(Nc1ccc(CN2CCCCC2)cc1)c1cc(OCc2ccccc2)ccc1Cl`: 76.2 µM (active); for `CN1CCN(Cc2ccc(NS(=O)(=O)c3ccc(F)c(Cl)c3)cc2)CC1`: above 100 µM. As to `COc1ccc(Cl)c(C(=O)Nc2ccc(CN3CCCCC3)cc2)c1`, the IC50 was above 100 µM. Regarding `COc1ccc(Cl)cc1C(=O)Nc1ccc(N(C)C)cc1`, the IC50 is above 100 µM. Next, `COc1ccc(Cl)c(C(=O)Nc2ccc(CN3CCOCC3)cc2)c1`: above 100 µM.
